Screening data (PubChem)
Shown are actives, neighbours in structure and some others; about 2.2% of the full set was active somewhere.
KLF5 inhibitor = KLF5 expression inhibitors, primary screen, DLD-1 cells, luminescence; actives 0.23% (n = 290,000); DLD-1 KLF5 promoter-luciferase reporter; inhibition, % at 5 µM;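 active = inhibition above a per-plate limit of that plate's mean compound inhibition plus 3 SD, cut at about 60% in these data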;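 also: 0% = DMSO wells and 100% = LY294002 at 200 µM; higher means less KLF5 promoter-driven luciferase light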
IEC-6 tox = cytotoxicity in IEC-6 intestinal epithelial cells, primary screen, cytotoxicity control for KLF5 inhibitor project, cell-based, luminescence; inhibition, % at 5 µM; IEC-6 cytotoxicity, luminescence viability; actives 0.78% (n = 290,000); AID 1825, 2009; in the data active = inhibition above about 22%;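 also: 0% = plate median of test compound wells and 100% = cytotoxic reference compound wells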
APP 5UTR inh = inhibitors of APP translation via 5'UTR reporter, primary screen, APP 5'UTR luciferase, SH-SY5Y cells; SH-SY5Y APP 5'UTR-luciferase reporter, luminescence; inhibition, % at 2 µM; actives 0.82% (n = 190,000);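 active = inhibition above a set limit, derived from the sample mean plus 3 SD, cut at about 45% in these data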
aSyn 5UTR inh = MLPCN primary screen, SNCA 5' untranslated region; alpha-synuclein 5'UTR reporter, inhibitor activity; inhibition, % (tested at 7.5 µM); actives 0.82% (n = 300,000); AID 1813, 2009; in the data active = inhibition above about 60%;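 also: H4 neuroglioblastoma cells stably carrying SNCA 5'UTR luciferase fusion; 0% = DMSO wells and 100% = positive control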
BaF3 parental = parental Ba/F3 cell viability inhibition, counter-screen for JAK2V617F inhibitor project, murine pro-B, CellTiter-Glo luminescence. actives 1.1% (n = 220,000). CellTiter-Glo ATP luminescence. AID 1486, 2009. inhibition, % at 5.6 µM;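 active = inhibition above a per-campaign cutoff, the mean inhibition of all tested compounds plus 3 SD, cut at about 27% in these data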;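 also: 0% = DMSO wells and 100% = JAK Inhibitor I control wells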
Ba/F3 V617F tox = reduced viability of JAK2V617F-dependent Ba/F3 cells, primary screen, JAK2V617F inhibitor project, cell-based, Ba/F3 EpoR-JAK2V617F, luminescence; inhibition, % at 5.6 µM; ATP luminescence; actives 1.1% (n = 220,000);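 active = inhibition above the campaign mean plus 3 SD over all tested compounds, cut at about 24% in these data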;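 also: cytokine-independent growth of Ba/F3 cells driven by EpoR plus mutant JAK2; 0% = DMSO-treated cells and 100% = JAK inhibitor I control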
* hit, by the source's call; · = no result given.

SMILES	KLF5 inhibitor	IEC-6 tox	APP 5UTR inh	aSyn 5UTR inh	BaF3 parental	Ba/F3 V617F tox
COc1cc(C(=O)NC2CCCc3ccccc32)cc(OC)c1OC (stereo not drawn)	-3	-2	·	10	·	·
Cc1ccc(C)c(NC(=O)CN(C)C(=O)c2cc3c(s2)CCCCC3)c1	·	·	·	0	·	·
COc1ccccc1NC(=O)c1ccc2c(c1)N(CC#N)C(=O)C(C)(C)O2	-3	4	·	5	·	·
COc1ccc(OC)c2sc(N(CCCN(C)C)C(=O)c3ccc(S(=O)(=O)N4CCc5ccccc5C4)cc3)nc12	·	·	·	100*	·	·
COc1cnc(-c2cccc(C(F)(F)F)c2)[nH]c1=O	-9	-6	-5	9	5	-2
N#CC(C#N)=C1C=CC=CN1/C(=C\c1ccccc1Cl)C(=O)c1ccccc1	-7	6	92*	·	1	3
O=C(Nc1cc(C(F)(F)F)cc(C(F)(F)F)c1)Nc1cnn(-c2ccc([N+](=O)[O-])cc2)c1C(F)(F)F	-36	-2	·	25	-5	1
COc1ccccc1NC(=S)N(Cc1ccco1)Cc1cc2cc(C)c(C)cc2[nH]c1=O	-5	3	92*	91*	7	9
Cc1noc(C)c1S(=O)(=O)Nc1ccc(C(C)C)cc1	-47	-5	·	22	·	·
COc1ccc(C2=NN(C(=O)CSc3nnc(C)n3C)C(c3ccco3)C2)cc1 (stereo not drawn)	-3	-3	-21	-14	6	0
Nc1ccc(N2CCCCC2)cc1N1CCCCC1	-15	6	4	85*	5	2
CN(c1ccc(OCC(=O)OCC(=O)Nc2c(F)c(F)c(F)c(F)c2F)cc1)S(=O)(=O)c1ccc(F)cc1	7	2	-12	11	10	4
Fc1ccc(NC(=S)N2CCc3ccccc3C2)c(F)c1	-3	2	8	-49	39*	15
CCOc1ccc(C(=O)Nc2cccc3cccnc23)cc1	-40	-7	·	-19	·	·
COc1cccc(/C=N/NC(=O)c2ccc(-c3ccccc3)cc2)c1O	23	3	18	76*	2	-3
Oc1ccccc1/C=N/Nc1ccnc(SCc2ccccc2)n1	-18	8	56*	·	8	2
O=c1c(/C=N/Nc2ccccc2)c(Sc2nnnn2-c2ccccc2)nc2ccccn12	-30	2	75*	·	4	2
Nc1ccc(-c2cc3ccccc3oc2=O)cc1	37	3	·	106*	·	·
CC1=CC(=C2C(=O)c3ccccc3C2=O)C=C(C)N1C	-124	-1	-48	-132	9	3
CCCC1=[N+](CC(=O)c2ccccc2)CCn2c(C)ccc21	-9	6	-4	-74	27*	32*
CCCC(=NCCc1c(C)[nH]c2ccccc12)C1=C(O)CC(c2ccccc2)CC1=O (stereo not drawn)	-10	-10	84*	86*	6	0
COc1ccc(OC)c(Nc2cc(C)nc3ccc(C)cc23)c1	·	·	·	63*	·	·
CC(C)c1ncc(S(=O)(=O)c2ccc(C(F)(F)F)cn2)c(N)n1	-10	-2	·	-29	0	-2
O=C(N/N=C/c1ccc([N+](=O)[O-])s1)c1ccncc1	-9	-4	14	-64	8	1
O=[N+]([O-])c1ccc(/C=N/n2cnc3ccccc32)s1	-9	4	6	68*	1	0
SMILES	KLF5 inhibitor	IEC-6 tox	APP 5UTR inh	aSyn 5UTR inh	BaF3 parental	Ba/F3 V617F tox
CC1CC(=O)NN=C1c1ccc(N(C)C)c([N+](=O)[O-])c1 (stereo not drawn)	-25	-4	8	48	3	0
O=C(c1ccc(Br)cc1)c1cc([N+](=O)[O-])ccc1N1CCOCC1	11	12	88*	27	83*	80*
CCCOc1c(OC)cccc1C1CC(=O)Nc2cc3c(cc21)OCO3 (stereo not drawn)	-4	0	9	-3	1	0
COCCn1c(C)cc(C(=O)COC(=O)c2cc3c(s2)CCC3)c1C	2	-2	-18	-78	4	-3
CCOC(=O)c1ccc2c(c1)n(CC)c(C)[n+]2CC	-2	7	5	-21	36*	20
C/C(Cc1ccccc1)=N\NC(=O)CNC(=O)c1ccc(C(C)(C)C)cc1	-5	3	16	-13	1	-4
